Most compounds without a hit are left out; they make up all but 4.4% or so of the library.
PfHsp90 set2 – inhibits growth of yeast expressing Plasmodium falciparum Hsp90; AID 504621; hit rate 0.32% among 310,000; S. cerevisiae expressing PfHsp90, BacTiter-Glo ATP, 48 h; yeast lacking PDR1 and PDR3 efflux regulators; inhibition, % at 9.4 µM;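 active = every replicate shows inhibition above about 80%, whatever the replicate mean, limit read from the data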
tim10-1 inh – tim10-1 yeast growth inhibition | S. cerevisiae tim10-1 ts strain growth, BacTiter-Glo, 24 h | inhibition, % at 20 µM | hit rate 2.2% among 330,000 | AID 463190;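 active = inhibition of at least 40%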;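 note: mutant grown at 25 °C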
TIM10 inh – inhibits growth of TIM10 yeast strain; S. cerevisiae TIM10 strain growth, BacTiter-Glo luminescence, 24 h; inhibition, % at 10 µM; hit rate 1.4% among 330,000;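 active = inhibition of 40% or more at the single tested concentration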;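 note: wild-type TIM10 isogenic control strain grown at permissive 25 °C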
SKKanGAS inh – SKKanGAS growth inhibition | S. pyogenes SKKanGAS, kanamycin growth, BacTiter-Glo, 6 h | inhibition, % at 7.5 µM | hit rate 1.3% among 300,000;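 active = mean replicate score, as percent of positive control median, at least 50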;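 note: strain carries kanamycin resistance gene driven by streptokinase promoter and grows in 40 µg/ml kanamycin; loss of luminescence reflects streptokinase promoter inhibition or plain growth inhibition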
tim23-1 inh – growth inhibitors of tim23-1 mutant yeast; S. cerevisiae tim23-1 growth, BacTiter-Glo luminescence, 24 h; inhibition, % at 20 µM; hit rate 1.3% among 330,000;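 active = growth inhibition of the mutant yeast at or above 50%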;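 note: temperature-sensitive mutant grown at 25 °C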
A number is an active result; n = inactive; x = not tested or not shown.

SMILES | PfHsp90 set2 | tim10-1 inh | TIM10 inh | SKKanGAS inh | tim23-1 inh
COc1cccc(/C=C/C(=O)NCc2ccc3c(c2)OCO3)c1 | n | n | n | n | n
CC(C)c1nnc(NC(=O)c2c(O)c3cccc4c3n(c2=O)CCC4)s1 | n | n | n | 90 | n
CCN(CC)C(=S)Sc1c(-c2ccccc2)c2cc(Cl)ccc2[nH]c1=O | n | n | n | 92 | n
O=C(COc1ccc([N+](=O)[O-])cc1)NNC(=S)NC(=O)c1ccc(Br)cc1 | n | n | n | 55 | n
CCn1c(=O)c(C(=O)NCc2ccccc2Cl)c(O)c2ccccc21 | n | n | n | n | n
CC1=Nc2ccccc2/C1=C/c1sc(=N)n(-c2nccs2)c1O | n | n | n | 98 | n
COc1ccc(-c2nnc3n(CCc4ccccc4)c(=O)c4ccccc4n23)c(OC)c1 | 107 | n | n | n | n
COc1cccc2sc(Nc3nnc(-c4ccccc4Cl)o3)nc12 | n | n | n | 91 | n
COc1ccc(/C=N/n2c(SC)nnc(C(C)(C)C)c2=O)cc1 | n | n | n | n | n
CCOC(=O)c1c(-c2ccc(C)o2)csc1NC(=S)NC(=O)c1cccs1 | n | n | n | 61 | n
Cc1ccc(NC(=O)c2ccccc2)cc1 | x | n | n | n | n
CCC1=C([N+](=O)[O-])C(c2ccc3c(c2)OCO3)NC(=O)N1 (centres undefined) | n | n | n | n | n
CCC(C)Sc1cc(-c2nc3ccc(C)cn3c2NCc2ccccc2)ccc1OC (centres undefined) | n | x | x | 74 | x
Cc1cc(C)c(Cn2ncn(-c3ccc(Br)cc3)c2=O)c(C)c1 | n | n | n | n | n
O=C(CNc1cccc2ccccc12)N/N=C/c1ccc[nH]1 | n | n | n | 50 | n
CC(=O)Nc1ccc(OCC(=O)N2CCC(Cc3ccccc3)CC2)cc1 | n | n | n | n | n
Cc1cc(C)c(C#N)c(N2CCN(c3ccccc3F)CC2)n1 | n | n | n | 50 | n
CCCc1nc2ccccc2c(=O)n1NC(=O)c1c(O)c2cccc3c2n(c1=O)CCC3 | n | n | n | 73 | n
CC(C)OC(=O)c1ccc(NCc2cc(O)ccc2O)cc1 | 87 | x | x | x | x
Cc1nc(-c2ccc(S(=O)(=O)Nc3ccc(Br)cc3Cl)s2)cs1 | n | n | n | 74 | n
C[C@@H]1CC=C[C@H]2[C@H]1C(=O)N(Cc1ccccc1)[C@H]2c1ccc(Br)cc1F | n | n | n | 52 | n
Cc1ccc(C)c(-c2csc(N)c2C(=O)OC(C)C)c1 | n | n | n | 53 | n
CCOC(=O)c1cnc(-n2cc(C)cn2)nc1Nc1ccccc1OCC | n | n | n | 90 | n
O=C(c1ccco1)N1CCN=C1SCc1cccnc1 | n | n | n | n | n
CCCc1nc(NCc2ccccc2)c(C#N)c2c1CCCC2 | n | n | n | 74 | n
SMILES | PfHsp90 set2 | tim10-1 inh | TIM10 inh | SKKanGAS inh | tim23-1 inh
COc1ccc(C(=O)CSc2[nH]c(=O)cc(C(F)(F)F)c2C#N)cc1 | n | n | n | 66 | n
CC(C)CNC(=O)c1ccccc1N(Cc1ccccc1)S(C)(=O)=O | n | n | n | n | n
COc1ccccc1-c1nnc(Nc2nc3c(OC)cccc3s2)o1 | x | n | n | 91 | n
Cc1ccc(/C=C2/SC(=S)N(c3ccc(S(=O)(=O)Nc4nccs4)cc3)C2=O)cc1 | n | n | n | n | n
N#Cc1c(N)nc(Sc2ccc(Cl)cc2)c(C#N)c1-c1ccccc1Cl | n | n | n | 75 | n
CCc1nccn1-c1cc(C(C)(C)C)nc2c(-c3ccc(Cl)cc3)cnn12 | n | n | n | n | n
COc1ccc(S(=O)(=O)NCCSc2ccc(Cl)cc2)cc1OC | n | n | n | n | n
COc1cccc(/C=N/NC(=O)c2nnn(-c3nonc3N)c2C(C)C)c1OCc1ccc(F)cc1 | n | n | n | 60 | n
COc1cc2nc(N3CCN(C(=O)OCc4ccccc4)[C@H](C(=O)NC(C)(C)C)C3)nc(N)c2cc1OC | n | n | n | x | n
O=C(Nc1cccc(Cl)c1N1CCCCC1)c1ccc2c(c1)OCCO2 | n | n | n | 62 | n
Cc1ccc(/C=C/C2=Cc3c(sc(NC(=O)CSc4n[nH]c(N)n4)c3C#N)C(C)(C)C2)o1 | x | n | n | 55 | n
CCOc1ccc2c(c1)C(=NNC(=O)c1ccccn1)c1cc(OCC)ccc1-2 | n | x | x | x | x
CCOC(=O)C1=C(C)N(c2ccc(C)c(C)c2)C(=O)/C1=C\c1ccco1 | n | n | n | n | n
O=C(Nc1nnc(-c2ccccc2Cl)o1)c1nc2ccccc2s1 | n | n | n | 95 | n
CC(C)(C)c1ccc(-c2cc(C(=O)NNC(=O)Nc3ccccc3)c3ccccc3n2)cc1 | n | n | n | 56 | n
Cc1ccc(CN2Cc3cccc4c3[C@@H](CC2=O)[C@H](O)[C@H](O)C4)cc1 | n | n | n | x | n
COc1ccc2oc(C)c(C(=O)c3ccccc3)c2c1 | n | n | n | n | n
O=C(c1ccc([N+](=O)[O-])s1)N1CCc2ccccc21 | n | n | n | n | n
Cc1ccc(CNC(=O)CN(c2ccc(C)cc2)S(=O)(=O)c2c(C)n[nH]c2C)cc1 | n | n | n | n | n
Cc1nc2c(ccc3nc(NC(=O)C(c4ccccc4)c4ccccc4)sc32)s1 | n | n | n | n | n
O=C1CC(N2CCCCCC2)C(=O)N1c1ccc2c(c1)OCO2 (centres undefined) | 121 | n | n | n | n
Cn1c2ccccc2c(=O)c2c(=O)n(Cc3ccco3)c(-c3ccc(F)cc3)nc21 | n | n | n | n | n
COc1ccccc1NS(=O)(=O)c1cc(NC(=S)NCC2CCCO2)ccc1C (centres undefined) | n | n | n | 56 | n
CCC(C)Sc1ccc(-c2nc3ccc(C)cn3c2NCc2ccccc2)cc1OC (centres undefined) | n | n | n | 53 | n
COc1ccc(CN(C)C(C)C(=O)Nc2ccc(S(=O)(=O)N3CCCCC3)cc2)c(OC)c1 (centres undefined) | n | n | n | x | n
SMILES | PfHsp90 set2 | tim10-1 inh | TIM10 inh | SKKanGAS inh | tim23-1 inh
COc1ccc(C2OCC(C)(C)CO2)cc1OC | n | x | x | x | x
Cn1c(C(=O)N2CCN(c3ccc([N+](=O)[O-])cc3)CC2)cc2c(=O)[nH]c3ccccc3c21 | n | x | x | 75 | x
CCn1c(C)nc2cc(C(=O)NNC(=S)NC(=O)c3ccc(OC)cc3)ccc21 | n | n | n | 59 | n
COC(=O)[C@H]1[C@H](CCc2ccccc2)NC(=O)N(Cc2ccccc2)[C@@H]1C | n | x | x | 73 | x
Cn1nnnc1SC1CC(=O)N(c2ccccc2)C1=O (centres undefined) | n | n | n | n | n
COc1ccc(C(=O)N/N=C(\C)CC(=O)Nc2ccc3ccccc3c2)c(OC)c1 | n | n | n | n | n
O=C(/C(=C/O)N=Nc1cccc(C(F)(F)F)c1)c1ccccc1 | 108 | n | n | n | n
COc1cccc(-c2ccc(NC(=O)C3CCCN(Cc4ccc(CO)o4)C3)cc2)c1 (centres undefined) | n | n | n | n | n
CC(/C=N/Nc1nc(C)cc(=O)[nH]1)=C\c1ccccc1 | x | n | n | n | n

Assay outcomes: PubChem BioAssay, several laboratories
